BoNT F protease – inhibitors of Botulinum neurotoxin F light chain protease; inhibition, % at 10 µM; Multiplex microsphere protease cleavage assay, flow cytometry; actives 0.22% (n = 360,000); in the data active means inhibition above about 35%, passing the limit was not always enough; inconclusive means no clear call, values can overlap the other calls; further: plate controls were buffer without enzyme for full effect and enzyme alone for no effect
Anthrax LF prot – anthrax lethal factor protease inhibition | P15917 | multiplex microsphere protease cleavage assay, LF | inhibition, % at 10 µM | actives 0.12% (n = 360,000); further: plate controls were buffer without enzyme for full effect and enzyme alone for no effect
BoNT-A LC inh2 – inhibitors of Botulinum neurotoxin A light chain protease | actives 0.17% (n = 360,000) | inhibition, % at 10 µM | multiplex microsphere protease substrate cleavage, flow cytometry | AID 588499; further: plate controls were buffer without enzyme for full effect and enzyme alone for no effect
Autofluor counter – compound fluorescence in toxin protease inhibitor counterscreen; compound autofluorescence counterscreen, microsphere flow cytometry; hits give high values; fluorescence intensity (no concentration beside the values); actives 3.1% (n = 360,000); in the data active means fluorescence intensity above about 16000; inconclusive means no clear call, values can overlap the other calls
SSB-PriA inh – K. pneumoniae PriA-SSBct interaction inhibition | AlphaScreen SSBct-PriA binding, biotinylated peptide | inhibition, % at 33 µM | actives 0.6% (n = 430,000) | AID 1272365; in the data active means inhibition mostly above about 37%, no sharp cut-off; inactive means mostly below about 20%;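 further: plate controls were negative control peptide for no effect and reference peptide for full effect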
Active calls of the source: *; ? = inconclusive; · = not tested or not shown. This is a sample that favours compounds with a hit; in the whole collection about 3.1% have one here. Unless noted, no stated cut-off is given here; in the data, active means inhibition above about 30%; inconclusive means no clear call, values can overlap the other calls; inactive means below that.

SMILES	BoNT F protease	Anthrax LF prot	BoNT-A LC inh2	Autofluor counter	SSB-PriA inh
COc1ccc(C(=O)OCC(=O)Nc2ccc(F)cc2F)cc1OC	-6	-1	-1	3602	-8
COc1ccc(-c2nn3c(COc4ccccc4)nnc3s2)cc1OC	-3	-4	-2	17330*	0
O=C(CSCCO)Nc1cccc2ccccc12	-4	-3	?	22778*	2
O=C(CCCN1C(=O)c2ccccc2C1=O)Nc1ccc(S(=O)(=O)N2CCOCC2)cc1	-7	-5	?	24200*	-4
CC1=C(C)C(C(N)=O)C(NC(=O)c2ccccc2Oc2ccccc2)S1 (stereo not given)	·	·	·	·	0
COc1cc2nc(/C=C/c3cc(OC)c(OC)c(OC)c3)sc2cc1SC	13	21	54*	3237	-69
CCOc1ccccc1Nc1nc(N)nc(CSc2nncn2C)n1	1	-5	0	23051*	-10
Cc1ccnc(Nc2ccc(NCCNC(=O)Nc3ccc(F)c(Cl)c3)nn2)c1	·	·	·	·	96*
Cc1nc2ccc3nc(NC(=O)C45CC6CC(CC(C6)C4)C5)sc3c2s1	·	·	·	·	-8
CC1=CCC(C(=O)O)(C(=O)NN=Cc2cccs2)C(c2ccc(F)cc2)C1 (stereo not given)	·	·	·	·	2
CCc1ccc(OCC(=O)Nc2cc(S(=O)(=O)CC)ccc2O)cc1	4	0	4	17897*	-18
Cc1ccccc1-n1nnnc1Sc1nnnn1-c1ccccc1	-7	1	0	3503	-6
CCCOc1ccccc1Nc1nnc(C)c(=O)[nH]1	-7	-4	-5	21083*	-6
COc1cc(C(=O)NCCOc2cccc(C(F)(F)F)c2)c([N+](=O)[O-])cc1OC	·	·	·	·	1
COc1ccc(-n2c(C)nc3ccc(NC(=O)c4sc(-c5ccccc5)nc4C)cc3c2=O)cc1	·	·	·	·	-9
O=C(CNC(=O)c1ccco1)Nc1nc(-c2ccccn2)cs1	·	·	·	·	96*
COc1ccc(N2C(=O)C(CC(=O)O)S/C2=N\N=C\c2cccs2)cc1 (stereo not given)	43*	3	3	3074	·
CCOc1ccc(NC(C)=CC(=O)c2ccc3c(c2)OCCO3)cc1	·	·	·	·	-11
CC(=O)c1ccc(NC(=O)c2ocnc2C)cc1	·	·	·	·	6
CC(=O)Nc1cccc(NC(=O)CSc2nc(C)c(C)c(C)c2C#N)c1	5	0	?	21241*	-5
COc1ccc(CN(CC2CCCO2)S(=O)(=O)c2ccc(C(=O)O)cc2)cc1OC (stereo not given)	-2	0	-1	23567*	-9
COc1cc(C2C(C#N)=C(N)Oc3n[nH]c(-c4ccncc4)c32)cc(OC)c1OC (stereo not given)	-16	1	1	4586	6
CC[C@@H](C)[C@H](NC(=O)Cc1c(C)c2c(cc(C)c3c(C)c(C)oc32)oc1=O)C(=O)O	38*	-11	2	3639	-7
COc1cc(-c2nc3cc(C)ccn3c2NC2CCCCC2)ccc1-c1ccc(C(C)=O)cc1	18	-3	-3	23646*	19
O=C(Nc1ccc(F)cc1)c1ccc(O)cc1	·	·	·	·	-17
SMILES	BoNT F protease	Anthrax LF prot	BoNT-A LC inh2	Autofluor counter	SSB-PriA inh
COC(=O)C1CSc2[nH]c(=O)sc2C1c1ccccc1 (stereo not given)	0	-1	0	23079*	-16
Cc1cc(C(=O)Nc2cc(Cl)ccc2Cl)c(C)o1	·	·	·	·	-11
CCN1C(=O)C(CC(=O)Nc2ccc(OC)cc2)N(Cc2cccs2)C1=S (stereo not given)	-4	-2	?	16912*	-19
COc1c2ccc(C(=O)N3CCC(n4ccnn4)CC3)cc2nn1C	·	·	·	·	-8
Cc1cc(OC(=O)c2cccs2)c([N+](=O)[O-])c(=O)[nH]1	·	·	·	·	-7
COC(=O)C1C(=O)/C(=C(/C)N2CCCC2)C(=O)CC1(C)C (stereo not given)	-1	0	?	23073*	-4
NNc1ncnc2c1cnn2-c1ccc(F)cc1	·	·	·	·	73*
CCOc1ccc(N2C(=O)CC(SC(N)=NN=Cc3cccs3)C2=O)cc1 (stereo not given)	·	·	·	·	-5
Cc1ccc(-c2csc(-n3nc(C)cc3NC(=O)C3CC(=O)N(c4cccc(C)c4)C3)n2)cc1 (stereo not given)	·	·	·	·	-2
S=C(NN=C(C1CC1)C1CC1)Nc1ccccc1	-5	-3	-2	17259*	-1
COc1ccccc1-c1ccc(N2CCN(C(=O)NC3CCCCC3)CC2)nn1	·	·	·	·	-9
CC1(C)NC(=O)N(CCCOc2ccc(Br)cc2Cl)C1=O	-2	-3	-1	23298*	-10
CCOc1ccc(-c2cc(N)n(S(=O)(=O)c3cccc4nsnc34)n2)cc1	-4	-4	0	4913	24
Cc1oc2ccc(O)c(CN3CCOCC3)c2c1C(=O)c1ccc(Cl)cc1	-4	-1	-1	23586*	29
CCC(Sc1ccc2nnc(-c3ccccn3)n2n1)C(=O)O (stereo not given)	·	·	·	·	103*
FC(F)(F)c1ccccc1NC(=S)Nc1ccccc1	-37	10	-4	3205	7
Cc1ccccc1NC(=S)N(C)C1(c2ccccc2Cl)CCCCC1=O (stereo not given)	0	-1	2	23061*	-4
CCN(CC)CCCN(C(=O)c1ccc(OC)cc1)c1nc(-c2ccc(OC)cc2)cs1	-22	4	-6	4034	-1
C=CCN1CC(c2nc3ccccc3n2Cc2cccc3ccccc23)CC1=O (stereo not given)	-3	-1	-1	19853*	9
C=CCN1C(=O)/C(=C/c2ccc(-c3ccc(F)cc3)o2)SC1=S	26	64*	79*	3620	20
CCOc1ccc(NC(=O)CN(C2CCCCC2)S(C)(=O)=O)cc1	0	-9	?	22520*	-6
Cc1oc(-c2cccc(Cl)c2)nc1CN1CCC(C(=O)N2CCN(c3ccccn3)CC2)CC1	-1	-6	-1	6634	4
O=C(OCCN=C1NS(=O)(=O)c2ccccc21)C1CC(=O)N(c2ccc3ccccc3c2)C1 (stereo not given)	4	-1	?	19051*	9
Cn1cc(S(=O)(=O)N2CCC(c3ccc4c(c3)OCO4)C2)cn1 (stereo not given)	·	·	·	·	-12
CCOc1cc(C2c3c(n[nH]c3C)C(=O)N2c2ccc(C)cc2)ccc1O (stereo not given)	2	-1	1	23172*	-17
SMILES	BoNT F protease	Anthrax LF prot	BoNT-A LC inh2	Autofluor counter	SSB-PriA inh
C=CC#CC[N+]1(CC#Cc2ccccc2)CCOCC1	-23	2	3	2451	54*
CN(Cc1cc(=O)[nH]c2ccccc12)C(=O)c1ccccc1	4	-3	2	19977*	1
CC(=O)c1cccc(NC(=O)CCN2C(=O)C3C4CCC(C4)C3C2=O)c1 (stereo not given)	7	0	1	?	4
Cc1csc(NC(=O)CSc2nnc(C)s2)n1	-7	-4	0	2632	-17
COc1ccc2nc(NC(=O)C=C(C)C)sc2c1	·	·	·	·	-6
COc1ccc(CC(=O)Nc2c3c(nn2-c2cccc(Cl)c2)CS(=O)(=O)C3)cc1	-6	-3	0	10335	-12

Screening results from PubChem BioAssay.
